The results in this text go back to PubChem BioAssay AID1345085 (National Center for Advancing Translational Sciences (NCATS), 2018).

SMILES strings stand for the structures. Records with an inconclusive call do not appear. A number with no mark means an inactive call. Calls of active or inactive are those of the source. Calls come from the whole dose curve; as a rule, active = well fitted cell-killing curve with a large enough effect; inconclusive = small, poorly fitted or top-dose-only effect, or effect the other way; inactive = no such curve, though single readings can be large or run the other way.
% is set by controls: 0 for no effect and ±100 for the full control effect; potency is the fitted concentration of half-maximal effect.

In the experiment the test system is CAOV3. The experiment is described as follows: Confirmatory qHTS for gynecologic anti-cancer compounds from libraries of approved drugs and bioactive compounds. Note: nearly all actives have a fitted effect of over 55% in size. To be noted: gynecologic cancer cell panel viability, ATPlite luminescence, 48 h; series mostly up to 57.6 µM; activity change, negative = viability loss: at the top concentration. From the text:
National Center for Advancing Translational Sciences [NCATS] Assay Overview: Chemotherapeutic drug responses vary from cancer to cancer and from patient to patient. These variations could be caused by a number of factors including patient genomic background, tumor mutations, tumor heterogeneity, and aspects of drug treatment. Chemotherapeutic drug resistance is also a common issue and can lead to ineffective treatment and patient death. Here we have profiled the cell killing effects of thousands of compounds to characterize the responses in three gynecological cancers, identify cancer-selective compounds, and understand the diversity of responses to these compounds from pan-cancer suppressors to single cell line selective compounds. In this assay, we screened a 7,914 compound drug library that included approved drug and bioactive compounds in six ovarian, three cervical, and two placental cancer cell lines using the ATPlite assay for cell viability. ATPlite is a luminescence based assay reliant on the conversion of a luciferase substrate to light in the presence of ATP. As a cytotoxic compound will suppress growth and decrease the number of cells, the concentration of ATP will decrease, and less light signal will be detected in the well. Hits were selected from the primary screen for follow-up confirmation. For the confirmation screens, the ovarian cancer cell lines included CAOV-3, SK-OV-3, SW 626, ES-2, PA-1, and TOV-21G. The cervical cancer cell lines included HeLa, Ca Ski, and C-33 A. The placental cancer cell lines included JEG-3 and JAR. HEK 293T cells were used as the control cell line to determine the selectivity index. The ATPlite assay was used to determine the IC50 values.
Assay Protocol Summary: 1,000 cells in 4 uL of media were dispensed into white, solid bottom 1536-well plates using a Multidrop Combi (Thermo Scientific). The Assay plates were incubated for 16 hours at 37 C with 5% CO2 in assay plates, followed by the addition of 23 nL of DMSO or drug dissolved in DMSO. . Each compound was assayed in 11 concentrations (1:3 dilution) from 57.5 uM to 0.977 nM, using the automated Wako 1536 Pin Tool workstation and incubated at 37 C with 5% CO2 48 hours. 4 uL of ATPlite, the ATP monitoring reagent, was then added to the each well of the assay plates using the Multidrop Combi reagent dispenser followed by incubation for 15 minutes at room temperature. The resulting luminescence was measured using the ViewLux plate reader.
Background: Quantitative high-throughput screening tests each substance at several concentrations.
Turning to `COc1ccccc1N1CCN(CC(O)COc2cccc3ccccc23)CC1` (stereo not given), the “activity change, negative = viability loss” value was -3.71%.
Turning to `CC(C)Oc1ccc(C(=O)NC(CNC(=O)CN(C)C)Cc2ccc(-c3cn4cccc(C(C)O)c4n3)cc2)cc1Cl` (stereo not given), the “activity change, negative = viability loss” value is -17.3%.
On to `CN1CCN(Cc2ccc(NC(=O)Nc3ccc(Oc4cc(NC(=O)C5CC5)ncn4)cc3)cc2C(F)(F)F)CC1`, for which the Potency was 13.7 µM (active).
As to `OC[C@H]1O[C@@H](n2cnc3c(=S)nc[nH]c32)[C@H](O)[C@@H]1O`, the Potency is 1.37 µM (active).
In the case of `COc1cc2c(Oc3ccc(-c4cnc(Nc5ccc(F)cc5)n(C)c4=O)cc3F)ccnc2cc1OCCCN1CCOCC1`, the Potency is 19.3 µM (active).
For `COc1c(C)c2c(c(O)c1C/C=C(\C)CCC(=O)O)C(=O)OC2`, the “activity change, negative = viability loss” value is -18.3%.
As to `CO[C@@]12[C@H](COC(N)=O)C3=C(C(=O)C(C)=C(N)C3=O)N1C[C@@H]1N[C@@H]12`, the “activity change, negative = viability loss” value was 15.3%.
Still for that read-out and setting: under `CCOc1ccc(Nc2nc(-c3c(C)nc4ccccn34)cs2)cc1` stands -9.28%.
As for `Cn1c(=O)c(-c2c(Cl)cccc2Cl)cc2cnc(Nc3cccc(C(=O)O)c3)nc21`, the Potency was 2.73 µM (active).
`COc1cc(-c2nn(C3CCC(N4CCN(C(C)=O)CC4)CC3)c3ncnc(N)c23)ccc1NC(=O)c1cc2ccccc2n1C` (stereo not given): the Potency was 30.6 µM (active).
For the compound `CCN[C@H]1C[C@H](C)S(=O)(=O)c2sc(S(N)(=O)=O)cc21`, the “activity change, negative = viability loss” value was 9.03%.
For `CC[C@@]1(O)C(=O)OCc2c1cc1n(c2=O)Cc2cc3c(CN(C)C)c(O)ccc3nc2-1`, the Potency is 0.544 µM (active).
`COc1cc2nccc(Oc3ccc(NC(=O)C4(C(=O)Nc5ccc(F)cc5)CC4)cc3)c2cc1OC`: the Potency was 21.7 µM (active).
In the case of `CC(C)Nc1cc(-c2c[nH]c(C(=O)N[C@H](CO)c3cccc(Cl)c3)c2)c(Cl)cn1`, the “activity change, negative = viability loss” value is 8.77%.
Consider `Cc1[nH]c2ccccc2c1CCNCc1ccc(/C=C/C(=O)NO)cc1`, for which the Potency is 0.685 µM (active).
Regarding `C[C@]12CCC(=O)C=C1[C@@H]1C[C@@H]1[C@H]1[C@@H]3[C@@H]4C[C@@H]4[C@@]4(CCC(=O)O4)[C@@]3(C)CC[C@@H]12`, the “activity change, negative = viability loss” value is 7.13%.
For `CCc1cccc(CC)c1NC(=O)N1Cc2[nH]nc(NC(=O)c3ccc(N4CCN(C)CC4)cc3)c2C1`, the Potency is 2.43 µM (active).
In the case of `CC(C)C[C@H](NC(=O)[C@H](Cc1ccccc1)NC(=O)c1cnccn1)B(O)O`, the Potency is 0.0769 µM (active).
As for `CS(=O)(=O)c1ccc(C(=O)Nc2ccc(Cl)c(-c3ccccn3)c2)c(Cl)c1`, the “activity change, negative = viability loss” value was 25.6%.
Consider `CNc1nccc(-c2cccnc2Oc2cc(C(=O)Nc3cccc(C(F)(F)F)c3)ccc2C)n1`, for which the Potency was 24.3 µM (active).
In the case of `CC(C)Oc1ccc2c(=O)c(-c3ccccc3)coc2c1`, the Potency is 15.3 µM (active).
As for `CN(C)C1CCN(C(=O)c2ccc(NC(=O)Nc3nc(N4CCOCC4)nc(N4CCOCC4)n3)cc2)CC1`, the Potency is 0.611 µM (active).
Turning to `COc1cc(N2CCC(N(C)C)CC2)ccc1Nc1ncc(Cl)c(Nc2ccccc2P(C)(C)=O)n1`, the Potency is 10.9 µM (active).
As to `Cc1cnc(CNC(=O)c2c(=O)c3ccc(N4CCCN(C)CC4)nc3n3c2sc2ccccc23)cn1`, the activity change, negative = viability loss was 22.5% [at 10.7 µM].
Regarding `CCCCN(CCCC)CC(O)c1cc(Cl)cc2c1-c1ccc(Cl)cc1/C2=C/c1ccc(Cl)cc1` (stereo not given), the “activity change, negative = viability loss” value was -11.5%.
On to `CC(=O)OC12COC1CC(O)C1(C)C(=O)C(O)C3=C(C)C(OC(=O)C(O)C(NC(=O)OC(C)(C)C)c4ccccc4)CC(O)(C(OC(=O)c4ccccc4)C21)C3(C)C` (stereo not given), for which the “activity change, negative = viability loss” value is 17.5%.
With `Cn1cnc2c(F)c(Nc3ccc(Br)cc3F)c(C(=O)NOCCO)cc21`, the “activity change, negative = viability loss” value was 9.19%.
Take `COc1cc2c(NC3CCN(C(C)C)CC3)nc(C3CCCCC3)nc2cc1OCCCN1CCCC1`: the Potency was 8.63 µM (active).
Consider `CCC1C(=O)N(C)c2cnc(Nc3ccc(C(=O)NC4CCC(N5CCN(CC6CC6)CC5)CC4)cc3OC)nc2N1C(C)C` (stereo not given), for which the Potency is 2.17 µM (active).
As for `Nc1nc(Cl)nc2c1ncn2C1OC(CO)C(O)C1F` (stereo not given), the Potency was 0.544 µM (active).
As for `COC(C)(C)CCn1nc(Nc2c(C)cccc2C)c2cnc(Nc3ccc(OCCN4CCCC4)c(F)c3)nc21`, the Potency is 21.7 µM (active).
As for `CCS(=O)(=O)N1CCN(c2ccc(Nc3ncc(C(N)=O)c(NC4CC4)n3)cc2)CC1`, the Potency was 6.85 µM (active).
In the case of `c1nc2nc(Nc3ccc(N4CCOCC4)cc3)nc(NC3CCCCC3)c2[nH]1`, the Potency was 4.73 µM (active).
In the case of `O=C1NC(=O)C(c2cnc3ccccn23)=C1c1cn2c3c(cccc13)CN(C(=O)N1CCOCC1)CC2`, the “activity change, negative = viability loss” value is 0.779%.
On the same count and under the same terms, the result for `Nc1ncn([C@@H]2O[C@H](CO)[C@@H](O)[C@H]2O)c(=O)n1` reads 1.76%; that for `COc1ccc2c(c1)c(CC(=O)O)c(C)n2C(=O)c1ccc(Cl)cc1`, 11.3%.
`Oc1cn2c(n1)Nc1ccc(Cl)c(Cl)c1C2`: the “activity change, negative = viability loss” value is -15.5% [at 19.5 µM].
As to `CCCc1nn(C)c2c(=O)[nH]c(-c3cc(S(=O)(=O)N4CCN(C)CC4)ccc3OCC)nc12`, the “activity change, negative = viability loss” value was -0.31%.
As to `N#CC1(c2cccc(C(=O)Nc3cc(Oc4ccc5nc(NC(=O)C6CC6)sc5n4)ccc3F)c2Cl)CC1`, the “activity change, negative = viability loss” value was -11.2%.
Regarding `O=C(CCCCCCC(=O)Nc1ccccc1)NO`, the Potency was 12.2 µM (active).
